Of roughly 8,800 targets only a part is listed; those with a hit were picked by preference. About 0.5% of all pairs of compound and target were hits. Unmarked numbers belong to inactive results.
Assays:
Assay in all cases: log2 fold change, soluble protein after heating vs DMSO (PISA); higher = thermal stabilisation; K562 lysate, 10 uM; active = over 0.2 and 3.5 SD of the protein, either way, in both replicates (recomputed)
[1] = compound: CCCS(=O)(=O)Nc1ccc(F)c(C(=O)c2c[nH]c3ncc(-c4ccc(Cl)cc4)cc23)c1F [vemurafenib]
In short: (§1)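 Values give the log-two fold change in thermal stability against solvent controls, from duplicates. Crude K562 extract at 1 mg/mL protein, made by dounce homogenisation in PBS pH 7.4 with 1 mM MgCl2, was treated with 10 μM compound for 30 min. After 3 min heating across 48°C-58°C, aliquots were pooled, adjusted to 0.5% NP-40 at 4°C and centrifuged at 21,000xg for 90 min. The supernatant was measured by TMTpro 16plex LC-MS/MS with channel sums equalised.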

[2] = compound: CCCS(=O)(=O)Nc1ccc(F)c(C(=O)c2c[nH]c3ncc(Cl)cc23)c1F
In short: as §1

[3] = compound: CCN(CCCOc1ccc2c(Nc3cc(CC(=O)Nc4cccc(F)c4)[nH]n3)ncnc2c1)CCOP(=O)(O)O [barasertib]
In short: as §1

[4] = compound: CC[C@@H]1C(=O)N(C)c2cnc(Nc3ccc(C(=O)NC4CCN(C)CC4)cc3OC)nc2N1C1CCCC1
In short: as §1

[5] = compound: CC[C@@H]1C(=O)N(C)c2cnc(Nc3ccc(C(=O)N[C@H]4CC[C@H](N5CCN(CC6CC6)CC5)CC4)cc3OC)nc2N1C(C)C [volasertib]
In short: as §1

[6] = compound: CCn1c(C(=O)N(C2CC2)C2CC2)cc2c3c(ncn3C)c(Nc3cc(C)n(C)n3)nc21
In short: as §1

[7] = compound: CCn1cc(-c2ccnc3[nH]c(-c4cccc(CN(C)C)c4)cc23)c(-c2ccc(NC(=O)N(C)C)cc2)n1
In short: as §1

[8] = compound: CN1CCC(CNc2ccc3ncc(-c4cccc(OC(F)(F)F)c4)n3n2)CC1
In short: as §1

[9] = compound: CN1CCN(CCOc2cc(OC3CCOCC3)c3c(Nc4c(Cl)ccc5c4OCO5)ncnc3c2)CC1 [saracatinib]
In short: as §1

[10] = compound: CN1CCN(c2nc(C3=C(c4c[nH]c5ccccc45)C(=O)NC3=O)c3ccccc3n2)CC1 [sotrastaurin]
In short: as §1

Sequence of UniProt Q6PML9 (Q6PML9 whole entry, looked up): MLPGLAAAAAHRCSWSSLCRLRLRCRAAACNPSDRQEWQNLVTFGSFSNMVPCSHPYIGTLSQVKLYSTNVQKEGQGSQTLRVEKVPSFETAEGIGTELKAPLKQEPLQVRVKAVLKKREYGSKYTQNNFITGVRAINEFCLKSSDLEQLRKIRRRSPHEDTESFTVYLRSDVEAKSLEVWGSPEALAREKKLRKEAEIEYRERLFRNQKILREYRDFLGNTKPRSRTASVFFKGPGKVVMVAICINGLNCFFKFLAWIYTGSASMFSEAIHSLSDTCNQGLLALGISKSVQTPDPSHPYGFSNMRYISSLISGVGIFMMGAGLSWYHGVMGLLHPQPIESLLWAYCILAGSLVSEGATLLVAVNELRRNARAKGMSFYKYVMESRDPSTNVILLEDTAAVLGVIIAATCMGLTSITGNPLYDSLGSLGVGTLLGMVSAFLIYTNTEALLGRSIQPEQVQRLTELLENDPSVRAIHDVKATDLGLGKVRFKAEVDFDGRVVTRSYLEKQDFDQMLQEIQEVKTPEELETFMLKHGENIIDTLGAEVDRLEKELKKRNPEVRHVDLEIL
Sequence of UniProt Q08AE8 (Q08AE8 whole entry, looked up): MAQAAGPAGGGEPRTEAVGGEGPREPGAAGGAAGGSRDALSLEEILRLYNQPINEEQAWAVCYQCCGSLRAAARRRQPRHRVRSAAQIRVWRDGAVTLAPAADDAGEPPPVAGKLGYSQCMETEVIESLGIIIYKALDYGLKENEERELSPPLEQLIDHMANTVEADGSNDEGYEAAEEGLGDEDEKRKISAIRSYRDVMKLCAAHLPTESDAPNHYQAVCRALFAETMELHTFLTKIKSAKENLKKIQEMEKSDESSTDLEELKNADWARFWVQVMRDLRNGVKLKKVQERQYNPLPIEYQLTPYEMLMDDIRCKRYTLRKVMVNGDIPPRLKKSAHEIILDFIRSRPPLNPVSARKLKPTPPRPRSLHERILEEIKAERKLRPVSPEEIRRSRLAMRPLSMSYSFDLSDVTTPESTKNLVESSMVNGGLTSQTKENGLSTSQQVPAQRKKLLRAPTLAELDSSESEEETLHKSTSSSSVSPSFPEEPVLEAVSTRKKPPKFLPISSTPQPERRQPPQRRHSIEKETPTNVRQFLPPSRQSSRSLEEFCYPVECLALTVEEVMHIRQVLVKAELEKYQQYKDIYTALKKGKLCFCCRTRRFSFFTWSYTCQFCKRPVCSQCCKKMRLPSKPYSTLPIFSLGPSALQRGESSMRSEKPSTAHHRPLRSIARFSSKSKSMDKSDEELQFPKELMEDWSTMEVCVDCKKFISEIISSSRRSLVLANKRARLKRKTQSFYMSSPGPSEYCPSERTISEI
Sequence of UniProt O75528 (O75528 whole entry, looked up): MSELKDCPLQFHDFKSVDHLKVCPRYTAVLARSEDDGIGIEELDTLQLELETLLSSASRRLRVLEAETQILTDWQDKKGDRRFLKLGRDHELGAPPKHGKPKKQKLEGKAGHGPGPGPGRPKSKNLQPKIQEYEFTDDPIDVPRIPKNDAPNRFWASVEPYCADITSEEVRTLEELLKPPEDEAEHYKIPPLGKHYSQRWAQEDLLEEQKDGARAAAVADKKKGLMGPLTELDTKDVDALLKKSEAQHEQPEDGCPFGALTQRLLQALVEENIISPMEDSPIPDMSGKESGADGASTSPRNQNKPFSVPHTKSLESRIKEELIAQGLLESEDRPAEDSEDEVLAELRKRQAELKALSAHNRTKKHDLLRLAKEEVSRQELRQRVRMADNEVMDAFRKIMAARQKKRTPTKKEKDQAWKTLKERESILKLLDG
Sequence of UniProt Q16637 (Q16637 whole entry, looked up): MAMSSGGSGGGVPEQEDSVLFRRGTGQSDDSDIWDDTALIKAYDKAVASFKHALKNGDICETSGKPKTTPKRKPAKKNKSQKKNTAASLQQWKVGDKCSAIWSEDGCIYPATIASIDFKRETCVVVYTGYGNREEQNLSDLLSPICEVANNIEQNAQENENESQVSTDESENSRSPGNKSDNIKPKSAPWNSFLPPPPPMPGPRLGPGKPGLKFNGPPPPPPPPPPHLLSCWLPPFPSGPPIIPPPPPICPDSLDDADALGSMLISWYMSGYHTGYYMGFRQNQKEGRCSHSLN
Sequence of UniProt Q9H2V7 (Q9H2V7 whole entry, looked up): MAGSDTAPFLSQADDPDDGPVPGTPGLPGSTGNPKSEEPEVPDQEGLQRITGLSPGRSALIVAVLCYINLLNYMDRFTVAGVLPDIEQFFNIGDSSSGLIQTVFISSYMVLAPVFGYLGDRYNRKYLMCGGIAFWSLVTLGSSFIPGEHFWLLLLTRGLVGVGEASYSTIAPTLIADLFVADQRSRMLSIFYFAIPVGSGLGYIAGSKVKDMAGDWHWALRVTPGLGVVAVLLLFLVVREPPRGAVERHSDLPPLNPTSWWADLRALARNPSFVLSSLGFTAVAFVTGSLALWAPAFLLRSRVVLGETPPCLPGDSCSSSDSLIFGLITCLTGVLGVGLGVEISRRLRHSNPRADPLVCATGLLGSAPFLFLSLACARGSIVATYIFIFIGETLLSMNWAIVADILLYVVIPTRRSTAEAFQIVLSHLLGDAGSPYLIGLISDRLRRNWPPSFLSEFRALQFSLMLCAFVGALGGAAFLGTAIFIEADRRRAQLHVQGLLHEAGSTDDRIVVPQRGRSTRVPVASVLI
Sequence of UniProt P31947 (P31947 whole entry, looked up): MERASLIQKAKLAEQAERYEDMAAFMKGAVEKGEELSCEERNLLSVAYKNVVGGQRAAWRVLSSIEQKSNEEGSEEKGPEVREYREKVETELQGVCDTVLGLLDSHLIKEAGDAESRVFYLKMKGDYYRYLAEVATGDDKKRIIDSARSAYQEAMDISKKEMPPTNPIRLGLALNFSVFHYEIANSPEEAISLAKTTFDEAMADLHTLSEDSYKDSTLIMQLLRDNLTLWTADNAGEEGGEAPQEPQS
Sequence of UniProt Q16629 (Q16629 whole entry, looked up): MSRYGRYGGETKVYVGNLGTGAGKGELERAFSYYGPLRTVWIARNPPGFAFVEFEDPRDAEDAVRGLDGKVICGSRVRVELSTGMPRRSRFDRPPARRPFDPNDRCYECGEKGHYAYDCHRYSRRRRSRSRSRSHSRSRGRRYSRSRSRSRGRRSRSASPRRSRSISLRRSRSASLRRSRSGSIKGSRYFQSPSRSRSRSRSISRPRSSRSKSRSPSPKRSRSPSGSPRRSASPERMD
Sequence of UniProt Q8WVK7 (Q8WVK7 whole entry, looked up): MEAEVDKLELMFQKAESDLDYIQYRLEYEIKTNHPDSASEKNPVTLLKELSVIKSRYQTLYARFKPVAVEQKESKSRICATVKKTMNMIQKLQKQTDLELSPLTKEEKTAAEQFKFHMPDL
Sequence of UniProt Q15208 (Q15208 whole entry, looked up): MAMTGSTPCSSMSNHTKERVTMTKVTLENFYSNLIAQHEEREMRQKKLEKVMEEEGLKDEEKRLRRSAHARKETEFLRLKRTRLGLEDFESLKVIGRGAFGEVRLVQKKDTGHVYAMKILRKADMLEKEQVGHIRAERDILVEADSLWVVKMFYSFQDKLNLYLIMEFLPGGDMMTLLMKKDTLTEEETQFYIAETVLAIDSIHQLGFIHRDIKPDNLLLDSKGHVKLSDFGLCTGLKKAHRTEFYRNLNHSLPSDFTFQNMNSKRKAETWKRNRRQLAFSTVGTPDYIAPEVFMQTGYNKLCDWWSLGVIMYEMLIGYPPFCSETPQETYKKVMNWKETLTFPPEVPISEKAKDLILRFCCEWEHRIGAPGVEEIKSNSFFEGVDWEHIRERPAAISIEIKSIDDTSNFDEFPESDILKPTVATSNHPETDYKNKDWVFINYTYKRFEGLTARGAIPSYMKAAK
Sequence of UniProt Q9UNE7 (Q9UNE7 whole entry, looked up): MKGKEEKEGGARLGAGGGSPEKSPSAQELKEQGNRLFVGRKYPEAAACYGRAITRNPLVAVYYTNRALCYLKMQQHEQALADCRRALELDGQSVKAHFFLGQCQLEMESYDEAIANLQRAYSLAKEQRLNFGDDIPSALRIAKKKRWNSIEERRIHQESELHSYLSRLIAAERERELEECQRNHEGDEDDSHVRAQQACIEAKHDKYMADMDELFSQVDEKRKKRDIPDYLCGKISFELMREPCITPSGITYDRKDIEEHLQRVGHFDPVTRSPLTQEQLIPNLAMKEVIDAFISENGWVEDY
Sequence of UniProt Q15506 (Q15506 whole entry, looked up): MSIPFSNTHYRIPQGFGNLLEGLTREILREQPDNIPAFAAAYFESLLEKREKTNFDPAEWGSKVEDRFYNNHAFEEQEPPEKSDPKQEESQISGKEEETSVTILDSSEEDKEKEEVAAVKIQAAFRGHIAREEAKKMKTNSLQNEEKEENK
Sequence of UniProt O15198 (O15198 whole entry, looked up): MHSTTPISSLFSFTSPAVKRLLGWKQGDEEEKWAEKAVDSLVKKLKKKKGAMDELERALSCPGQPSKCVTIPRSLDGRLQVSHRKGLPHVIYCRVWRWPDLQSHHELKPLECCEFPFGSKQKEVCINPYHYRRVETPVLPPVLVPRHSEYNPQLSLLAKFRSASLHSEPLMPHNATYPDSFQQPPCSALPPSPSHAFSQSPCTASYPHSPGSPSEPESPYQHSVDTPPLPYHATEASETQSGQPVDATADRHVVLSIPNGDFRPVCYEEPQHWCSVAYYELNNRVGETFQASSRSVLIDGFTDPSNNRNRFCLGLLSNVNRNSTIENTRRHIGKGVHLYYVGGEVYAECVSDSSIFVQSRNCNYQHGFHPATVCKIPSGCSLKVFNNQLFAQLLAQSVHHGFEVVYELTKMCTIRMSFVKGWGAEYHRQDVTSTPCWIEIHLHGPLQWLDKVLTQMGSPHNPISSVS
Sequence of UniProt P10124 (P10124 whole entry, looked up): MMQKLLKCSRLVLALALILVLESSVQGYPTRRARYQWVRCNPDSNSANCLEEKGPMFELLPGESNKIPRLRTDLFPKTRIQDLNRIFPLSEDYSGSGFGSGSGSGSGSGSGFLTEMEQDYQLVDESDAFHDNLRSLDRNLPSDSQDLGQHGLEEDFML

| Target | log2 fold change [1] | log2 fold change [2] | log2 fold change [3] | log2 fold change [4] | log2 fold change [5] | log2 fold change [6] | log2 fold change [7] | log2 fold change [8] | log2 fold change [9] | log2 fold change [10] |
| --- | --- | --- | --- | --- | --- | --- | --- | --- | --- | --- |
| SMC4 (UniProt Q9NTJ3) | 0.002 | 0.001 | 0.022 | -0.059 | -0.041 | 0.006 | 0.053 | -0.118 | 0.015 | 0.012 |
| SSB (UniProt P05455) | -0.004 | -0.02 | -0.001 | -0.011 | 0.011 | 0.002 | 0.011 | -0.021 | -0.015 | -0.016 |
| SSU72 (UniProt Q9NP77) | -0.018 | 0.001 | 0.018 | -0.064 | -0.045 | -0.049 | -0.325 (active) | 0.171 | -0.001 | 0.018 |
| STUB1 (UniProt Q9UNE7) | 0.01 | 0.02 | -0.007 | -0.072 | -0.051 | 0.018 | -0.015 | -0.03 | 0.006 | 0.004 |
| SPIRE1 (UniProt Q08AE8) | 0.009 | 0.05 | 0.023 | 0.051 | -0.016 | 0.003 | -0.298 | 0.077 | 0.017 | 0.089 |
| SRSF7 (UniProt Q16629) | 0.012 | 0.03 | -0.057 | -0.007 | 0.012 | 0.017 | -0.034 | 0.193 | -0.008 | 0.028 |
| STAU1 (UniProt O95793) | 0.027 | 0.003 | 0.01 | 0 | -0.013 | 0.069 | 0.25 | -0.103 | 0.004 | -0.039 |
| SRGN (UniProt P10124) | 0.177 | 0.093 | -0.033 | 0.059 | -0.086 | -0.005 | -0.022 | 0.101 | 0.043 | 0.069 |
| SLC25A38 (UniProt Q96DW6) | 0.037 | 0.013 | -0.005 | 0.209 | 0.012 | 0.015 | -0.055 | 0.067 | -0.127 | 0.07 |
| STK38 (UniProt Q15208) | -0.046 | -0.012 | 0.031 | -0.112 | -0.092 | 0.019 | 0.122 | 0.002 | -0.019 | 0.02 |
| SFN (UniProt P31947) | -0.038 | 0.003 | -0.025 | 0.006 | 0.029 | 0.023 | 0.521 (active) | -0.084 | -0.003 | -0.01 |
| SMC2 (UniProt O95347) | 0.002 | 0.007 | -0.001 | -0.033 | -0.047 | -0.002 | 0.134 | -0.121 | 0.005 | 0.014 |
| SKA2 (UniProt Q8WVK7) | 0 | 0.014 | 0.078 | 0 | -0.043 | 0.02 | -0.032 | -0.015 | 0.028 | -0.097 |
| SPC25 (UniProt Q9HBM1) | 0.011 | -0.008 | 0.036 | 0.006 | -0.019 | 0.012 | -0.083 | -0.004 | 0.013 | -0.013 |
| SMAD9 (UniProt O15198) | -0.045 | -0.003 | 0.032 | -0.011 | 0.024 | 0.111 | 0.021 | 0.048 | 0.08 | 0.007 |
| STK39 (UniProt Q9UEW8) | 0.002 | 0.01 | 0.012 | -0.046 | -0.048 | 0.001 | -0.013 | -0.027 | -0.002 | 0.02 |
| TADA3 (UniProt O75528) | -0.007 | 0.004 | 0.002 | 0.008 | -0.006 | -0.022 | -0.122 | 0.006 | -0.017 | -0.012 |
| STARD3 isoform 3 (UniProt Q14849) | 0.029 | 0.054 | 0.051 | 0.289 | 0.18 | -0.031 | -0.122 | 0.02 | -0.091 | -0.016 |
| SMG6 (UniProt Q86US8) | 0.12 | -0.006 | 0.014 | -0.139 | -0.031 | 0.038 | -0.16 | 0.141 | 0.036 | 0.098 |
| SMN1 (UniProt Q16637) | 0.031 | 0.075 | -0.056 | -0.026 | 0 | -0.037 | -0.073 | -0.031 | 0.053 | -0.039 |
| SPG11 (UniProt Q96JI7) | 0.084 | -0.011 | 0.006 | -0.042 | -0.037 | -0.05 | 0.06 | -0.13 | 0.077 | 0.007 |
| SLC12A6 (UniProt Q9UHW9) | 0.015 | 0.021 | 0.002 | 0.037 | 0.002 | 0.008 | -0.06 | 0.012 | -0.003 | -0.01 |
| STK11IP (UniProt Q8N1F8) | -0.016 | 0.018 | -0.04 | 0.075 | -0.067 | 0.002 | 0.015 | -0.072 | 0.012 | 0.016 |
| SSB (UniProt E7ERC4) | 0.111 | 0 | -0.04 | -0.281 | 0.003 | -0.134 | 1.92 (active) | -0.377 | 0.013 | -0.012 |
| SLC30A9 (UniProt Q6PML9) | -0.005 | 0.024 | 0.015 | 0.07 | 0.018 | 0.056 | -0.534 (active) | 0.079 | 0.034 | -0.056 |
| SMG1 (UniProt Q96Q15) | 0.059 | 0.031 | 0.08 | 0.017 | -0.027 | -0.026 | 0.003 | -0.072 | 0.039 | 0.032 |
| SPNS1 (UniProt Q9H2V7) | 0 | 0.036 | -0.004 | 0.154 | -0.004 | -0.097 | -0.014 | 0.064 | -0.006 | 0.02 |
| SPA17 (UniProt Q15506) | -0.013 | -0.004 | 0.021 | 0.005 | 0.09 | 0.022 | -0.639 (active) | 0.245 | 0.004 | 0.021 |
| SRM (UniProt P19623) | -0.004 | -0.003 | -0.008 | -0.02 | -0.034 | -0.001 | 0.015 | 0 | 0.02 | 0.011 |
| STAT2 (UniProt P52630) | 0.04 | 0.026 | -0.021 | -0.03 | -0.047 | 0.033 | -0.011 | -0.164 | -0.009 | 0.029 |

Source: the supplement of paper PMC10849652
